# From ChEMBL document CHEMBL4513216, “Probing the Open Global Health Chemical Diversity Library for Multistage-Active Starting Points for Next-Generation Antimalarials” (ACS Infect Dis, 2020)
# Among all 69,000 compounds or so, about 8,600 (12%) showed an effect of 50% or more. Only a selection was taken, and strong results are over-represented in it overall.
# Tested on: Plasmodium berghei
# Test: Screen against P. berghei liver stage (PbLuc), transformed with Luciferase, at 10uM
# Format: functional, HepG2
# Details: tested at 10 uM
row,Structure (SMILES),INHIBITION
1,COCCC(=O)N1CCn2cc(CN3CCN(C)CC3)nc2C1,-17.2%
2,CC(=O)N1CCC2(CC1)c1ncc(-c3cccnc3)n1CCN2C,58.4%
3,COCC(O)CNC(=O)Nc1c(F)cc(F)cc1-c1ccccc1 (stereo not drawn),1.19%
4,COc1ccc2nc(CNC(=O)C3CC4(CCNCC4)CN3C)[nH]c2c1 (stereo not drawn),18.6%
5,Cc1ccc(NC2CCN(C(=O)COc3cccnc3)CC2)nn1,44.6%
6,CC(=O)Nc1nc(C(=O)NCc2ccc(N3CCOCC3)nc2)cs1,19.4%
7,Cc1cc(C)n(Cc2cccc(C(=O)N(CCC#N)CCC#N)c2)n1,56%
8,CCc1nc(C(=O)N2CC(C)CN(C)c3ccccc32)c[nH]1 (stereo not drawn),-15%
9,Cc1ccc2c(c1)C(NC1CC1)CC21CCNCC1 (stereo not drawn),42.1%
10,O=C(c1cccc(Cl)c1)N1CCCn2c(CN3CCCCC3)nnc2C1,55.2%
11,COCCN(C)C[C@@H]1CN(C(=O)c2c(F)ccc(OC)c2F)C[C@@H]1CO,84.4%
12,O=C(Nc1cn[nH]c1)c1ccncc1,35.95%
13,CN(C)[C@@H]1CO[C@H](CNC(=O)Nc2ccccc2)[C@H]1O,11.6%
14,CCCn1nc2c(cc1=O)CN(CCCN1CCCC1=O)CC2,6.56%
15,Cn1cnc(NC(=O)C2CC(=O)N(c3cccc(F)c3)C2)n1 (stereo not drawn),6.448%
16,CC(Cn1cccn1)NC(=O)NCc1cccnc1OC(C)C (stereo not drawn),11.2%
17,OCC1CCCN1c1cc(NCCc2ccsc2)ncn1 (stereo not drawn),66.3%
18,CC(NC(=O)NCCn1ccnc1)c1nncn1C (stereo not drawn),39.3%
19,COC(=O)N1CCCCC1C(=O)N1CCN(c2ncccc2C)CC1 (stereo not drawn),12.7%
20,Cc1cnn(CC(C)NCc2ccc(OCC(N)=O)cc2)c1 (stereo not drawn),58.5%
21,CCn1c(C2CCCN(Cc3ccc(F)cc3Cl)C2)nn(C)c1=O (stereo not drawn),-36.4%
22,O=C(Cc1ccc2c(c1)OCC2)Nc1nn[nH]n1,23.1%
23,Cc1ccc(C(=O)N2CCN(CC(C)O)CC2)cc1S(C)(=O)=O (stereo not drawn),-19.6%

row,Structure (SMILES),INHIBITION
1,CCn1c(CN2CCCC(O)(c3ccc(F)cc3)CC2)cnc1SC (stereo not drawn),51.1%
2,OC1CCN(c2ccc(CNc3nc4ccccc4s3)cc2F)CC1,59.4%
3,Cn1cnnc1CN1CCC2(CCC(=O)N(Cc3ccccc3)C2)CC1,76.2%
4,COCCOc1ncccc1C(=O)N1CCCCC1c1nccs1 (stereo not drawn),-38.7%
5,CN1CCN(C[C@@H]2CN(C(=O)CC3CCCCC3)C[C@@H]2CO)CC1,6.65%
6,CC(C)NC(=O)N1CC[C@H]2[C@H]1CCN2c1ncccn1,-44.2%
7,Cc1cccc(CN2CCS(=O)(=O)[C@@H]3CCN(C(=O)C4CC4)CC[C@@H]32)n1,34.9%
8,CC(=O)NCc1ccc(C(=O)Nc2ccc3c(c2)C(=O)NC3)cc1,-20%
9,Cn1ncc(NCc2cccc(OCC(F)(F)F)c2)c(Cl)c1=O,99.6%
10,CCOCC(=O)N1CCCn2c(CN3CCCCC3)nnc2C1,-1.15%
11,O=C1CCCN1CCN1CCCC(c2ccn[nH]2)C1 (stereo not drawn),-24.2%
12,CC1=N[C@@]2(CC[C@@H]3CN(CC4CC4)C[C@@H]32)C(=O)N1CC(C)C,74.2%
13,O=C(CN(CC(O)c1ccc(F)cc1)C1CC1)NC1CCOCC1 (stereo not drawn),22.6%
14,O=C(c1cc[nH]n1)N1CCC(c2cc(Nc3ccccn3)n[nH]2)CC1,-3.31%
15,NS(=O)(=O)CC1CCCN1CCOc1ccccc1F (stereo not drawn),37.9%
16,Cc1cnn(C2CCCN(C(=O)c3ccc(Cn4ccnc4)cc3)C2)c1 (stereo not drawn),16.9%
17,COc1cccc(-c2cc(C(=O)N3N=C(C)CC3(O)C(F)(F)F)[nH]n2)c1 (stereo not drawn),38.3%
18,CCn1nccc1CNC(=O)C1CCC1,21.8%
19,CC(C)c1nc2c(n1C)CCN(CC(=O)Nc1cccnc1)C2,-55.4%
20,CC(c1ccccn1)N(C)Cc1ccc(-n2ccnc2)cc1 (stereo not drawn),37.6%
21,O=C1CC2(CCCCN2C(=O)c2cccs2)CN1CC1CC1 (stereo not drawn),11.2%
22,Cc1cc(NC(C)c2nnn[nH]2)n2nc(C)c(C)c2n1 (stereo not drawn),5.91%
23,c1cc(CN2CCCC3(CCN(CC4CCCO4)CC3)C2)n[nH]1 (stereo not drawn),47.5%

row,Structure (SMILES),INHIBITION
1,O=C(c1ccc2c(c1)COC2)N1CCCC(n2cncn2)C1 (stereo not drawn),0.411%
2,Cc1cc(NCCCNc2cccnc2)n2nc(C)c(C)c2n1,3.945%
3,Cc1nc(-n2nc(C3CC3)cc2NC(=O)C(C)C)[nH]c(=O)c1C,93.2%
4,CC(=O)Nc1cc(C(C)(C)C)sc1C#N,-52.4%
5,CC(=O)N1CC(=O)N(c2cnn(C)c2)CC12CCN(CC1CC1)C2 (stereo not drawn),30.1%
6,COc1ccc(CN2CCSCC2)c(OC)c1,33.1%
7,COCCN1C(=O)C[C@H]2[C@H]1CCN2C(=O)c1ccc[nH]1,26.3%
8,Cc1nc(N)c2ccc(C3CCCCN3)nc2n1 (stereo not drawn),29.35%
9,Cn1cc(CN2CCCC23CCN(C(=O)c2ccccc2)CC3)cn1,-9.18%
10,Cc1nn(C)c(C)c1C1CCCN1Cc1cccc(C(N)=O)c1 (stereo not drawn),5.37%
11,O=C1CN(Cc2cn(CC3CCCN(C4CCSCC4)C3)nn2)CCN1 (stereo not drawn),54.5%
12,COc1cc2c(cc1C(=O)N1CCCCC1c1ccccn1)CCC2 (stereo not drawn),11.6%
13,CCOCC1CN(Cc2ccncc2)Cc2nn(C)cc21 (stereo not drawn),29.9%
14,Cc1ncc(-c2ccncc2)c(C2CCCN(C(=O)c3ccno3)C2)n1 (stereo not drawn),18.505%
15,O=C(C1CCC1)N1CCN(c2snc3ccccc23)CC1,32.8%
16,c1ccc(CN2CCOC3CNCC[C@H]32)cc1 (stereo partly drawn),55.5%
17,Cc1cc(F)ccc1S(=O)(=O)NCC(O)c1cccn1C (stereo not drawn),-1.99%
18,O=C(O)CCn1ccc(=O)c2ccccc21,35.1%
19,COCC(=O)N1CCCn2c(CN3CCCCC3)nnc2C1,20.1%
20,c1cc(CNCc2ccnc(N3CCOCC3)c2)c2c(c1)OCCCO2,26.4%
21,Cc1noc(CN(C)Cc2cnc(N3CCOCC3)nc2)n1,20.1%
22,COCCCN1Cc2cccc(NC(=O)C(C)(C)C)c2C1,-21.1%
